According to PubChem BioAssay (NCATS):
Values joined by “and” are separate entries in the source; they are usually repeats but may differ in a detail not shown here. Identical values can stand only once. Results filed as inconclusive are left out. Where a structure was tested more than once in an assay, its records may differ in their call. Active and inactive are the calls of the source. Unless noted, calls follow the shape of the dose curve; as a rule, active = well fitted curve in the direction sought with a large enough effect; inconclusive = small, poorly fitted or top-dose-only effect, or another doubt; inactive = no such curve, though single readings can be large; an effect the other way counts as inactive or inconclusive.

Experiments:
[1] = qHTS profiling of the MIPE4 collection as inhibitors of Plasmodium falciparum (HB3) proliferation (AID 743347; call rule not given here;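 also: plate controls were DMSO vehicle wells for no effect and artemisinin wells for full effect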); conditions: P. falciparum HB3 in erythrocytes, SYBR Green DNA, 72 h; at 28.5 µM (top of the series) unless noted
Procedure, shortened: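 Erythrocytes infected with P. falciparum (0.3% parasitemia, 2.5% hematocrit) incubated with compounds 72 h at 37 C, 5% CO2. Lysis with saponin/Triton buffer containing SYBR Green I, overnight at room temperature in the dark; DNA fluorescence (485/535 nm) normalised to 0.29 uM artemisinin and DMSO.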

[2] = High-throughput drug toxicity screening in the BPDCN cell line Gen2.2 (AID 1224824; call rule not given here;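 also: cells exposed to compounds for 48 h before reading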); conditions: Gen2.2 BPDCN cells; at 45.8 µM (top of the series) unless noted
Procedure, shortened: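 CellTiter-Glo luminescence read after 48 h compound exposure at 37 C defines viability; percent activity set with DMSO as 100% and bortezomib (9.2 uM final) as 0%. 500 exponentially growing cells per well, RPMI plus 10% FBS.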

[3] = High-throughput drug toxicity screening in the BPDCN cell line Cal-1 (AID 1224825; call rule not given here); conditions: Cal-1 BPDCN cell viability, qHTS; at 45.8 µM (top of the series) unless noted
Procedure, shortened: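 Cal-1 cells, 500 per well in phenol-red-free RPMI with 10% FBS, exposed to compounds for 48 hours at 37C, 5% CO2. Viability read by CellTiter-Glo luminescence; percent activity normalized to DMSO (100%) and 9.2 uM bortezomib final (0%).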

[4] = qHTS assay for measurement of the activity of small molecule inhibitors on Zika virus induced Caspase-3 activity in human iPSC derived neural progenitor cells (hNPCs) (AID 1224857); also: nearly all actives have a fitted effect of over 65% in size; also: potency is read from the fitted curve at half-maximal effect
Procedure, shortened: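 After overnight (16–20 h) culture at 350 cells/well, hNPCs get compound, then ZIKV 2 FFU/cell one hour later. Six hours on, Caspase-Glo 3/7 is added and luminescence measured.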

[5] = qHTS Screen of the MIPE 4.0 Collection Against Ewings Sarcoma (RDES) (AID 1259252); also: nearly all actives have a fitted effect of over 35% in size; also: potency is read from the fitted curve at half-maximal effect
Procedure, shortened: (§1)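 Dose series incubated 48 h with cells in RPMI plus 5% FBS, glutamine and penicillin/streptomycin; cell viability then quantified via CellTiter-Glo.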

[6] = qHTS Screen of the MIPE 4.0 Collection Against Ewings Sarcoma (EW8) (AID 1259255); also: nearly all actives have a fitted effect of over 35% in size; also: potency is read from the fitted curve at half-maximal effect;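 as to viability: 100% = DMSO-treated cells and 0% = medium-only wells without cells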
Procedure, shortened: as §1

[7] = qHTS Screen of the MIPE 4.0 Collection Against Ewings Sarcoma (TC32) (AID 1259256); also: nearly all actives have a fitted effect of over 45% in size; also: potency is read from the fitted curve at half-maximal effect
Procedure, shortened: as §1

[8] = qHTS assay to identify small molecule inhibitors of chordoma cells - UCH-1 (AID 1259355); also: % is scaled to controls: 0 for no effect and ±100 for the full control effect; nearly all actives have a fitted effect of over 55% in size
Procedure, shortened: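 Cells (800/well) were seeded and left overnight at 37 C, 5% CO2, then treated with drugs at 15 concentrations plus a combination mix of auranofin, camptothecin, doxorubicin, rubitecan and topotecan. Viability after 48hr was read by CellTiter-Glo luminescence.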

[9] = qHTS Screen of the MIPE 4.0 Collection Against Ewings Sarcoma (TC71) (AID 1259253); also: nearly all actives have a fitted effect of over 40% in size; also: potency is read from the fitted curve at half-maximal effect
Procedure, shortened: as §1

SMILES	growth, % of control [1]	cell viability, % of control (lower = more cytotoxic) [2]	viability (% of control) [3]	Potency [4]	Potency [5]	Potency [6]	Potency [7]	activity, negative = inhibition [8]	Potency [9]	Potency [8]
COc1cc2nc(N3CCN(C(=O)C4CCCO4)CC3)nc(N)c2cc1OC (configuration not stated)	11.3%	151%	88.2%	inactive and 13.2 µM (active)	inactive	inactive	inactive	-3.3% [at 1.88 µM] (inactive)	–	–
COc1ccccc1N1CCN(CCN(C(=O)C2CCCCC2)c2ccccn2)CC1	83.7%	39.9%	80.8%	inactive	inactive	inactive	inactive	–	inactive	–
CN(C)c1ccc(O)c2c1C[C@H]1C[C@H]3[C@H](N(C)C)C(=O)C(C(N)=O)=C(O)[C@@]3(O)C(=O)C1=C2O	6.27%	77.4%	80%	inactive	–	–	–	–	–	–
c1cnc2cc3c(cc2n1)C1CNCC3C1	68.4%	95.8%	97.2%	inactive	inactive	inactive	inactive	–	–	–
CC(=O)NC[C@H]1CN(c2ccc(N3CCOCC3)c(F)c2)C(=O)O1	94.8%	81.5%	105%	inactive	inactive	–	–	–	–	inactive
CN(C)C(=O)COC(=O)Cc1ccc(OC(=O)c2ccc(N=C(N)N)cc2)cc1	101%	129%	104%	inactive	16.6 µM (active)	–	0.0469 µM (active)	–	–	–
Cc1c(C(=O)NN2CCCCC2)nn(-c2ccc(Cl)cc2Cl)c1-c1ccc(Cl)cc1	8.97%	24.4%	13.1%	inactive	–	26.4 µM (active)	26.4 µM (active)	–	23.5 µM (active)	–
CC1(C)CCC(C)(C)c2cc(NC(=O)c3ccc(C(=O)O)cc3)ccc21	49.3%	73.5%	66%	inactive	23.5 µM (active)	–	–	–	–	inactive
Cc1ccc(C(=O)c2cc(O)c(O)c([N+](=O)[O-])c2)cc1	92.8%	52.4%	73.3%	inactive	–	–	–	–	–	–
O=c1ccc2ccc(O)c(O)c2o1	162%	42.5%	20.8%	inactive	–	–	13.2 µM (active)	–	14.8 µM (active)	–
C=CCc1cc(OC)c(O)c(C(=O)NCCO)c1	–	134%	128%	inactive	–	inactive	–	–	–	–
S=c1nc[nH]c2nc[nH]c12	55.2%	203%	89.6%	inactive	–	2.64 µM (active)	3.32 µM (active)	–	1.87 µM (active)	–
C=C(c1ccc(C(=O)O)cc1)c1cc2c(cc1C)C(C)(C)CCC2(C)C	76.8%	577%	89.3%	inactive	–	–	inactive	–	–	inactive
Cc1nccn1CC1CCc2c(c3ccccc3n2C)C1=O (configuration not stated)	54.5%	105%	92.7%	inactive	–	inactive	13.2 µM (active)	–	–	–
O=C(CS(=O)Cc1ccco1)NCC=CCOc1cc(CN2CCCCC2)ccn1 (configuration not stated)	86.8%	120%	112%	inactive	inactive	inactive	inactive	–	inactive	–
Cc1ccc(NC(=O)c2ccc(CN3CCN(C)CC3)cc2)cc1Nc1nccc(-c2cccnc2)n1	4.5%	308%	81%	inactive	–	–	–	–	–	–
Cc1ccc(S(=O)(=O)NC(=O)NN2CC3CCCC3C2)cc1 (configuration not stated)	7.17%	109%	35.2%	inactive	18.7 µM (active)	–	–	–	–	–
CCOC(=O)C1=C(O)C(=O)N(Cc2ccccc2)C1	93.7%	81.5%	112%	inactive	inactive	inactive	–	–	–	–

SMILES	growth, % of control [1]	cell viability, % of control (lower = more cytotoxic) [2]	viability (% of control) [3]	Potency [4]	Potency [5]	Potency [6]	Potency [7]	activity, negative = inhibition [8]	Potency [9]	Potency [8]
C[Se]CCC(N)C(=O)O (configuration not stated)	86.5% [at 57.5 µM]	170% [at 92.2 µM]	109% [at 92.2 µM]	inactive	inactive	inactive	inactive	–	inactive	inactive
O=c1oc2cc(O)ccc2s1	99.9%	68.5%	92.8%	11.8 µM (active)	16.6 µM (active)	13.2 µM (active)	20.9 µM (active)	–	18.7 µM (active)	–
CN(c1nccc(=O)[nH]1)C1CCN(c2nc3ccccc3n2Cc2ccc(F)cc2)CC1	17.5%	107%	108%	inactive	13.2 µM (active)	–	–	–	–	inactive
Clc1ccc(C(Cn2ccnc2)OCc2ccsc2Cl)c(Cl)c1 (configuration not stated)	8.47%	75.4%	32.2%	inactive	–	–	–	–	–	–
Clc1ccc(C(Cn2ccnc2)OCc2ccc(Sc3ccccc3)cc2)c(Cl)c1 (configuration not stated)	9.13%	183%	100%	inactive	–	–	–	–	–	–
NCCCCNCCCN	577%	3.46%	3.12%	inactive	inactive	–	inactive	–	inactive	–
CN(C)[C@@H](CCOc1cccc2ccccc12)c1ccccc1	15.2%	165%	78.2%	inactive	–	–	26.4 µM (active)	–	–	–
C[C@@H](N)C1CCC(C(=O)Nc2ccncc2)CC1 (some centres not stated)	72.6%	84.4%	79.9%	inactive	18.7 µM (active)	inactive	inactive	–	inactive	–
COc1c(O)cc2c(c1O)[C@@H]1O[C@H](CO)[C@@H](O)[C@H](O)[C@H]1OC2=O	116%	123%	97.8%	inactive	inactive	inactive	inactive	–	–	–
O=Nc1c(-c2c(O)[nH]c3cc(Br)ccc23)[nH]c2ccccc12	1.37%	1.04%	1.62%	inactive	3.32 µM (active)	4.18 µM (active)	4.18 µM (active)	–	–	–
O=C(O)c1cccc(-c2noc(-c3ccccc3F)n2)c1	99.8%	41.1%	93.8%	inactive	–	–	inactive	–	–	inactive
COc1cc2c(cc1OC)C1CC(=O)C(CC(C)C)CN1CC2 (configuration not stated)	67.9%	141%	100%	inactive	inactive	inactive	inactive	–	inactive	–
CCN(CC)CCOc1ccc(Cc2ccccc2)cc1	84.7%	158%	100%	inactive	18.7 µM (active)	–	–	–	–	–
O=C1NC(=O)C(c2ccccc2[N+](=O)[O-])=C1Nc1ccc(O)c(Cl)c1	125%	124%	36.6%	20.9 µM (active)	20.9 µM (active)	–	–	–	–	–
C[C@]12CCC(=O)C=C1CC[C@@H]1[C@H]2[C@@H](O)C[C@@]2(C)[C@H]1CC[C@]2(O)C(=O)CO	63%	208%	71.5%	inactive	20.9 µM (active)	inactive	inactive	–	inactive	–
COC1=C(OC)C(=O)C(CCCCCCCCCCO)=C(C)C1=O	73.4%	145%	24.2%	inactive	–	–	26.4 µM (active)	–	–	inactive
N=C(N)c1ccc2cc(OC(=O)c3ccc(N=C(N)N)cc3)ccc2c1	12.8%	175%	102%	inactive	inactive	inactive	inactive	–	–	inactive
C[C@H](Cn1cnc2c(N)ncnc21)OCP(=O)(O)O	612%	168%	130%	inactive	inactive	inactive	inactive	–	–	inactive
